Test results: PubChem BioAssay (NCI)
About 83,000 compounds went through this panel and 20% of them were active in at least one assay; those are over-represented in the sample as a whole.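 Plates (96-well) were seeded with cells, treated with compound at one concentration, and incubated for 48 hours before percent growth was determined.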 Values without a mark were called inactive. Calls of active or inactive are those of the source. Rule for the calls: active = growth percent below 10; inactive = the rest.

Key:
Assay in all cases: NCI-60 one-dose screen, 48 h (100 = growth as untreated, 0 = no growth, -100 = all killed)
Conditions in all cases: 10 µM
NCI-H23 lung = test system: NCI-H23 lung
NCI-H226 lung = test system: NCI-H226 lung
NCI-H322M lung = test system: NCI-H322M lung
HOP-62 NSCLC = test system: HOP-62 NSCLC
NCI-H460 lung = test system: NCI-H460 lung
HOP-92 NSCLC = test system: HOP-92 NSCLC
NCI-H522 lung = test system: NCI-H522 lung
786-0 renal = test system: 786-0 renal
COLO 205 colon = test system: COLO 205 colon
A549/ATCC NSCLC = test system: A549/ATCC NSCLC

SMILES | growth (NCI-H23 lung) [%] | growth (NCI-H226 lung) | growth (NCI-H322M lung) [%] | growth (HOP-62 NSCLC) [%] | growth (NCI-H460 lung) | growth (HOP-92 NSCLC) | growth (NCI-H522 lung) | growth (786-0 renal) | growth (COLO 205 colon) [%] | growth (A549/ATCC NSCLC) [%]
CCOC(=O)C(C#N)Cc1ccccc1 (centres undefined) | 105 | 112% | 116 | 116 | 117% | 101% | 111% | 109% | 123 | –
CCOC(=O)c1cc(/C=C/c2ccc(Cl)cc2Cl)on1 | 47.4 | 14.9% | 81.6 | 81 | 3.82% (active) | 100% | 54.5% | -68.6% (active) | 57.4 | 91.6
Cc1ccc(C)n1-c1ccsc1C(=O)NNC(=O)C(Cl)Cl | 98.4 | 93% | 98.6 | 96.6 | 104% | 90.5% | 91.9% | 101% | 120 | 102
O=C(O)c1cc([N+](=O)[O-])ccc1Cl | 104 | 107% | 117 | 113 | 114% | 82.1% | 73% | 99.2% | 107 | 95.3
C/C(=C\c1cc(Cl)ccc1OCC(=O)O)[N+](=O)[O-] | 96.2 | 108% | 118 | 103 | 123% | 101% | 75.6% | 117% | 115 | 92
CN(C)c1ccc(S(=O)(=O)O)cc1 | 103 | 96.6% | 116 | 91.1 | 109% | 85.8% | 101% | 110% | 102 | 105
CN(C)Cc1cc(C(C)(C)CC(C)(C)C)ccc1O | 91 | 91.2% | 100 | 91.6 | 100% | 77.1% | 68.4% | 92.9% | 97.1 | 111
Cc1nc2c(ccc3ccccc32)s1 | 98 | 109% | 116 | 103 | 115% | 93.7% | 103% | 101% | 110 | 98.6
CCCCCCCCCCCCCCCCC1CC(=O)OC1=O (centres undefined) | 107 | 103% | 114 | 95.2 | 118% | 125% | 98.6% | – | 111 | 98.5
COc1ccc2c(c1)CCc1c-2n[nH]c1-c1[nH]nc2c1CCc1cc(OC)ccc1-2 | 75.4 | 82.7% | 90.5 | 66 | 53.5% | 84.6% | 34% | 64.7% | 67.8 | 79
Cc1cc(C)c(N)c(S(=O)(=O)O)c1 | 92 | 96.4% | 108 | 91.8 | 102% | 99% | 97% | 97.2% | – | –
Cc1cccc(C(=O)N(C(C)C)C(C)C)c1 | 102 | 87.7% | 104 | 86.4 | 99.2% | 79.6% | 79.9% | 99.7% | – | –
CCOc1ccc(/C=C/C(=O)c2ccccc2)cc1 | 106 | 114% | 132 | 102 | 103% | 82.6% | 76.9% | 89.8% | 116 | 97.5
Nc1ccc(CC(=O)O)c(N)c1 | 92.3 | 92% | 97.6 | 102 | 103% | 94.5% | 99.3% | 107% | – | –
NC(=S)CN1CCOCC1 | 106 | 114% | 91.6 | 118 | 105% | 91.9% | 97.9% | – | 118 | 110
O=C(NC1CCCCC1)OCc1c(COC(=O)NC2CCCCC2)c(-c2ccc(Cl)c(Cl)c2)n2c1CCC2 | 22.7 | 2.9% (active) | 48.6 | 27.4 | 3.73% (active) | -1.46% (active) | -23.9% (active) | 8.95% (active) | 31.8 | –
Cc1cc(N)ccc1-c1ccc(N)cc1C | 92.8 | 102% | 104 | 89.9 | 104% | 47.6% | 96.9% | 101% | 103 | –
